From PubChem BioAssay (EPA / NIEHS) come the findings set out here.

The structures appear in SMILES notation. Inconclusive results are not listed. Where a structure was tested more than once in an assay, its records may differ in their call. Active and inactive are the calls of the source. The calls were made as follows: active = hit-call score of the fitted dose curve at least 0.9, where 1 is the maximum; inconclusive = response in the unintended direction; inactive = score below 0.9.

Chain of human Thyroid Receptor Alpha (TRa), THRA (gene 7067) (P10827 whole entry, looked up): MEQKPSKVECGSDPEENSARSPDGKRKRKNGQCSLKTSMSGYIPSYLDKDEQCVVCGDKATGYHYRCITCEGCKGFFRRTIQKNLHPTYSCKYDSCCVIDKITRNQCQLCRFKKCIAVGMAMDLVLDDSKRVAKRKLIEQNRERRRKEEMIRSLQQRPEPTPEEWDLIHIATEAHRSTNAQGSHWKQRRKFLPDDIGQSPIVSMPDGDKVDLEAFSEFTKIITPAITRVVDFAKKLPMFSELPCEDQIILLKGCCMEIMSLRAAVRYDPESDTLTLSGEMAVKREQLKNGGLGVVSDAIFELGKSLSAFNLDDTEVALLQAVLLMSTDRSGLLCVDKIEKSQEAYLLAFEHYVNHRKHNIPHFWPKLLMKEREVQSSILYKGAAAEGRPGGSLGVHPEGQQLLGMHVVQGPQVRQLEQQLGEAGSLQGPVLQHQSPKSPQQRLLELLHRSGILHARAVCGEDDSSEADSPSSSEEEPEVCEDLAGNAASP

The first assay has as its target human Thyroid Receptor Alpha (TRa), THRA (gene 7067) (UniProt P10827). Kind of assay: NVS_NR_hTRa_Antagonist: NovaScreen (NVS) Nuclear Receptor Binding Assay for human Thyroid Receptor Alpha Antagonism (TRa) (AID 2283362).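 Also: activity is loss of signal relative to DMSO baseline.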 In short, it runs like this:
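AlphaLISA chemiluminescent immunoassay readout, taken 1 h post-dosing in a cell-free system with extracted protein. Activity was scored as signal loss against DMSO negative control, from duplicate single-concentration (25 uM) testing followed by concentration-response follow-up.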
In the case of `CCNc1nc(Cl)nc(NC(C)C)n1`, the result was inactive.

On to `CCCCOC(=O)c1ccccc1C(=O)OCCCC`, for which the AC50 (in general, the midpoint of the concentration-response curve, whichever way the signal moves) was 0.111 µM (active).

Regarding `C#CCOS(=O)OC1CCCCC1Oc1ccc(C(C)(C)C)cc1` (stereo not drawn), the call was inactive.

Consider `CCCCC(CC)COC(=O)c1ccccc1C(=O)OCC(CC)CCCC` (stereo not drawn), for which the compound was called inactive.

For the compound `COc1ccc(C(c2ccc(OC)cc2)C(Cl)(Cl)Cl)cc1`, the outcome was inactive.

For the compound `Oc1ccccc1-c1ccccc1`, the compound was called inactive.

As for `CCCCNC(=O)OCC#CI`, the compound was classed as inactive.

Turning to `CO/C=C(/C(=O)OC)c1ccccc1Oc1cc(Oc2ccccc2C#N)ncn1`, the result was inactive.

With `CCCN(CCC)c1c([N+](=O)[O-])cc(S(N)(=O)=O)cc1[N+](=O)[O-]`, the outcome was inactive.

In the next assay the target is Glucocorticoid receptor (Homo sapiens) (UniProt P04150). Description: NVS_NR_hGR: NovaScreen (NVS) Nuclear Receptor Binding Assay for human Glucocorticoid Receptor (GR) (AID 2283363).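 As to AC50: activity is loss of specific radioligand binding signal relative to DMSO.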 In short, it runs like this: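 Filter scintillation readout of tritiated/iodinated radioligand displaced by test chemical; cell-free extracted protein; 16 h. DMSO = negative control/baseline. Duplicate single-point 25 uM screen, then concentration-response on actives.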
Chain of Glucocorticoid receptor (Homo sapiens) (P04150 whole entry, looked up): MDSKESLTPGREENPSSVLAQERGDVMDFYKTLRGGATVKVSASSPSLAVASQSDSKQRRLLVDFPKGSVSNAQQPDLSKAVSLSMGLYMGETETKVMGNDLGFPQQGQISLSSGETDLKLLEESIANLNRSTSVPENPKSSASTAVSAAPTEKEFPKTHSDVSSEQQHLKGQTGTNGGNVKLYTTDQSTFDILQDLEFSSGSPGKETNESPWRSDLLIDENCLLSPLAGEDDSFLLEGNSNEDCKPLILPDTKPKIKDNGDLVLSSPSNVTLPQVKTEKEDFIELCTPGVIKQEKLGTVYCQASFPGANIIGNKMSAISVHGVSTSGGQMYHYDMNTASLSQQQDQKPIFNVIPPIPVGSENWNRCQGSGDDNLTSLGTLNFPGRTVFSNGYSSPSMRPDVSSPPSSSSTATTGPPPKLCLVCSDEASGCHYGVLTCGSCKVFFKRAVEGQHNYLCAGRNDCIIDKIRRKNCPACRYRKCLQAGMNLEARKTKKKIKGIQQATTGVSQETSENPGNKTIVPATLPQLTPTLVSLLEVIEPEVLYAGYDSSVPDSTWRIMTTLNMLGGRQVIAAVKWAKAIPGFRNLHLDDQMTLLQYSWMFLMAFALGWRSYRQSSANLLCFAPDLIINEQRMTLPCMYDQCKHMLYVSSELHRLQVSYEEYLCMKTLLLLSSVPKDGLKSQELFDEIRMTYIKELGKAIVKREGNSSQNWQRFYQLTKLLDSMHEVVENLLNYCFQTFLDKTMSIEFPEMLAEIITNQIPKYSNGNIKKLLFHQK
Turning to `Cc1ccc(-c2c(Cl)nc(C#N)n2S(=O)(=O)N(C)C)cc1`, the compound was classed as inactive.

For `CCCC1COC(Cn2cncn2)(c2ccc(Cl)cc2Cl)O1` (stereo not drawn), the AC50 is 10.5 µM (active).

Take `CCNc1nc(Cl)nc(NC(C)C)n1`: the outcome was inactive.

For the compound `CNC(=S)S`, the compound was called inactive.

Consider `COP(N)(=O)SC` (stereo not drawn), for which the call was inactive.

On to `CCCCOC(=O)c1ccccc1C(=O)OCCCC`, for which the call was inactive.

For `C#CCOS(=O)OC1CCCCC1Oc1ccc(C(C)(C)C)cc1` (stereo not drawn), the AC50 is 16.5 µM (active).

As for `CCCCC(CC)COC(=O)c1ccccc1C(=O)OCC(CC)CCCC` (stereo not drawn), the AC50 is 8.8 µM (active).

With `C=CCC1=C(C)C(OC(=O)C2C(C=C(C)C)C2(C)C)CC1=O` (stereo not drawn), the compound was classed as inactive.

With `C=CC1(C)OC(=O)N(c2cc(Cl)cc(Cl)c2)C1=O` (stereo not drawn), the AC50 was 6.97 µM (active) and the compound was called inactive.

Consider `COc1ccc(C(c2ccc(OC)cc2)C(Cl)(Cl)Cl)cc1`, for which the outcome was inactive.

For `CON(C)C(=O)Nc1ccc(Cl)c(Cl)c1`, the AC50 is 8.61 µM (active).

As to `COC(=O)c1ccccc1C(=O)OC`, the compound was called inactive.
